Laboratory results published in ChEMBL document CHEMBL3988442, “University of Dundee, Small-Polar-MMV Screening Library” (2021).

Target: Sialic acid-binding Ig-like lectin 9 (Homo sapiens) (UniProt Q9Y336)
Experiment: Hs-Siglec9 ALPHAscreen SOP 20170721
Parameters: scale not given: direction of the effect not stated beside the values
Conditions: 10 µM

Chain of Sialic acid-binding Ig-like lectin 9 (Homo sapiens) (Q9Y336 whole entry): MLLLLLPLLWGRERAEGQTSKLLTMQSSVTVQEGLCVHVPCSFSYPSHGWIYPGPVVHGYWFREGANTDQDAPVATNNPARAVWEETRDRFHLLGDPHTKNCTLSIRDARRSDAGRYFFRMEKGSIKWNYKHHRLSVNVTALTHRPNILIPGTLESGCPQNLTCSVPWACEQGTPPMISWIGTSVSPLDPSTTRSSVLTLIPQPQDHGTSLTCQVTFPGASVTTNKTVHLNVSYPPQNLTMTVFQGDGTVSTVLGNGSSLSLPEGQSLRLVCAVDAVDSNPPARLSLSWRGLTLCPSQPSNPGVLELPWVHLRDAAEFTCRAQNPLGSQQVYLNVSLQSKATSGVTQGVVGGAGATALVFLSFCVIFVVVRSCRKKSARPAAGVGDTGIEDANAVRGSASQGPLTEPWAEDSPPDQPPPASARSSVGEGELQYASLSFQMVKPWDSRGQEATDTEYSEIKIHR

Q: Which Percent Effect does the source give for `O=C(CSc1ccc(F)c(F)c1)NS(=O)(=O)c1ccc2c(c1)OCCO2` here?
A: The Percent Effect was -9.59%.

Q: Which Percent Effect does the source give for `CC1COCCN1C(=O)c1cccc(OCc2cscn2)c1` (stereo not drawn) here?
A: The Percent Effect was -10.6%.

Q: How did the Percent Effect turn out when `Cc1[nH]ccc1C(=O)N1CCCC(c2nccn2Cc2cscn2)C1` (stereo not drawn) was run?
A: The Percent Effect was 27.9%.

Q: `O=C(c1ccc(C(F)(F)F)nc1)N1CCCC(n2cncn2)C1` (stereo not drawn) was tested. Which Percent Effect did it give?
A: Its Percent Effect is -2.26%.

Q: `Cc1ccc2oc(C(=O)N3CCC(C(=O)N4CCCC4)CC3)cc2n1` was tested. Which Percent Effect did it give?
A: Its Percent Effect is 1.13%.

Q: `Cc1ccc(N2CCCN(C(=O)c3c(C)oc(C)c3C)CC2)nn1` was tested. Which Percent Effect did it give?
A: Its Percent Effect is 5.84%.

Q: For `CN(c1ccncn1)C1CC2(CCN(C(=O)c3ccsc3)C2)C1` (stereo not drawn), which Percent Effect is on record?
A: The Percent Effect was 0.226%.

Q: For `CCc1nc(C2CCCN2C(=O)c2ncoc2CC)no1` (stereo not drawn), which Percent Effect is on record?
A: Its Percent Effect is 5.36%.

Q: For `CCc1c(C)nn(CCNC(=O)C2CCCN(C(=O)N(C)C)C2)c1C` (stereo not drawn), which Percent Effect is on record?
A: Its Percent Effect is 6.18%.

Q: With `CCn1ncnc1C1CC(=O)NCc2nc3ccccn3c21` (stereo not drawn) as the compound, how does the Percent Effect read?
A: Its Percent Effect is 16.9%.

Q: Which Percent Effect does the source give for `Cc1nc(CN2CCCC(CCc3ccc(F)cc3F)C2)c[nH]1` (stereo not drawn) here?
A: The Percent Effect was 37.1%.

Q: `COc1ccc(C2CC(=O)Nc3c2nc2n3CCCC2)cc1OC` (stereo not drawn) was tested. Which Percent Effect did it give?
A: Its Percent Effect is 3.86%.

Q: How did the Percent Effect turn out when `O=C(c1cc(Cl)c2c(c1)OCO2)N1CCCC(n2ccnc2)C1` (stereo not drawn) was run?
A: Its Percent Effect is 3.84%.

Q: With `Cc1ccccc1N1CC2(CCN(S(=O)(=O)C3CC3)C2)CC1=O` (stereo not drawn) as the compound, how does the Percent Effect read?
A: Its Percent Effect is -5.74%.

Q: `CCc1nc(CN2CCCN(C(=O)COCC3CC3)CC2)cs1` was tested. Which Percent Effect did it give?
A: The Percent Effect was -6.97%.

Q: How did the Percent Effect turn out when `O=C1CN(Cc2ccc(-c3ccccc3C(=O)O)cc2)CCN1` was run?
A: Its Percent Effect is -5.14%.

Q: For `Cc1cn2c(n1)CCC(NC(=O)c1cc(Br)cn1C)C2` (stereo not drawn), which Percent Effect is on record?
A: Its Percent Effect is 0.858%.

Q: How did the Percent Effect turn out when `COCc1ncc(CN2CCC(Oc3ccccc3OC)CC2)cn1` was run?
A: Its Percent Effect is 1.93%.

Q: Which Percent Effect does the source give for `Cn1cc(N2CC3(COCCN(Cc4ccsc4)C3)OCC2=O)cn1` (stereo not drawn) here?
A: The Percent Effect was 10.7%.

Q: Which Percent Effect does the source give for `CC(C)c1nn(C)c(N2CCOCC2)c1CNCC(=O)N(C)C` here?
A: Its Percent Effect is -8.89%.

Q: How did the Percent Effect turn out when `CCc1ccsc1C(=O)N1CCN(CC(O)CC)CC1` (stereo not drawn) was run?
A: The Percent Effect was 4.04%.

Q: With `COCCC(=O)N1CCC2(CC1)CC(c1ccccc1)CN(C)C2` (stereo not drawn) as the compound, how does the Percent Effect read?
A: Its Percent Effect is 7.24%.

Q: For `COc1ccc(CNCc2ccc(N3CCCCC3)nc2)cc1OC`, which Percent Effect is on record?
A: Its Percent Effect is -8.85%.

Q: How did the Percent Effect turn out when `Cc1cc(C)n(CC2CCCN2CCc2ccncc2)n1` (stereo not drawn) was run?
A: Its Percent Effect is -18.5%.

Q: Which Percent Effect does the source give for `COCCc1noc(CN2CCCC2Cn2cc(C)cn2)n1` (stereo not drawn) here?
A: Its Percent Effect is 1.3%.

Q: How did the Percent Effect turn out when `CC(NC(=O)N(C)CCCOc1ccc(F)cc1)c1nncn1C` (stereo not drawn) was run?
A: Its Percent Effect is -3.38%.

Q: For `CC(Nc1cccc(CN2CCOC2=O)c1)C(=O)Nc1ccccc1F` (stereo not drawn), which Percent Effect is on record?
A: Its Percent Effect is 0.909%.

Q: How did the Percent Effect turn out when `COc1cccc2c1OCC(C(=O)NC1CCN(S(C)(=O)=O)CC1)C2` (stereo not drawn) was run?
A: The Percent Effect was 3.48%.

Q: `CC(=O)N1CCCC1c1cc(N2CCN(C3CCCC3)CC2)cc(C)n1` (stereo not drawn) was tested. Which Percent Effect did it give?
A: The Percent Effect was -8.17%.

Q: How did the Percent Effect turn out when `Cn1cnc2c1CCN(Cc1ccc(C(=O)N3CCCC3)cc1)C2` was run?
A: Its Percent Effect is -9.12%.

Q: Which Percent Effect does the source give for `c1csc(CN2CCOCC3(CCN(C4CCOCC4)C3)C2)n1` (stereo not drawn) here?
A: The Percent Effect was -3.43%.

Q: Which Percent Effect does the source give for `CCN(CC1CCOC1)C(=O)Nc1ccc(-n2cncn2)nc1` (stereo not drawn) here?
A: The Percent Effect was -0.956%.

Q: For `Cn1cc(NC(=O)N2CCC(NS(C)(=O)=O)CC2)ccc1=O`, which Percent Effect is on record?
A: The Percent Effect was 0.0157%.

Q: How did the Percent Effect turn out when `O=C(NCCNC(=O)c1scnc1Cl)c1ccccc1` was run?
A: Its Percent Effect is 3.33%.

Q: Which Percent Effect does the source give for `Cc1cc(C(=O)O)cc(S(=O)(=O)Nc2ccc3c(c2)OCO3)c1C` here?
A: The Percent Effect was -9.72%.

Q: For `Cc1ccc(-c2cc(CN3CCCC(Cn4cncn4)C3)on2)cc1` (stereo not drawn), which Percent Effect is on record?
A: The Percent Effect was -2.07%.

Q: Which Percent Effect does the source give for `CNc1cncc(C2CCCN2C(=O)c2ccc3oc(C)cc3c2)n1` (stereo not drawn) here?
A: The Percent Effect was -1.38%.

Q: `Cc1cc(NC(=O)CN2CCCC2c2noc(C(C)C)n2)n(C)n1` (stereo not drawn) was tested. Which Percent Effect did it give?
A: Its Percent Effect is 2.01%.

Q: Which Percent Effect does the source give for `COCCC(=O)N1CCCC2(CCC(=O)N2CCOC)CC1` (stereo not drawn) here?
A: The Percent Effect was -2.38%.

Test system: Trypanosoma cruzi
Experiment: Trypanosoma cruzi phosphomannomutase and mannose-1-phosphate guanylyltransferase assay
Assay type: functional
Parameters: scale not given: direction of the effect not stated beside the values
Conditions: 10 µM

Q: For `O=C(CSc1ccc(F)c(F)c1)NS(=O)(=O)c1ccc2c(c1)OCCO2`, which Percent Effect is on record?
A: Its Percent Effect is 0.282%.

Q: `CC1COCCN1C(=O)c1cccc(OCc2cscn2)c1` (stereo not drawn) was tested. Which Percent Effect did it give?
A: Its Percent Effect is 7.98%.

Q: `Cc1[nH]ccc1C(=O)N1CCCC(c2nccn2Cc2cscn2)C1` (stereo not drawn) was tested. Which Percent Effect did it give?
A: The Percent Effect was 9.99%.

Q: Which Percent Effect does the source give for `O=C(c1ccc(C(F)(F)F)nc1)N1CCCC(n2cncn2)C1` (stereo not drawn) here?
A: Its Percent Effect is 5.92%.

Q: `Cc1ccc2oc(C(=O)N3CCC(C(=O)N4CCCC4)CC3)cc2n1` was tested. Which Percent Effect did it give?
A: Its Percent Effect is 2.35%.

Q: Which Percent Effect does the source give for `Cc1ccc(N2CCCN(C(=O)c3c(C)oc(C)c3C)CC2)nn1` here?
A: The Percent Effect was 2.61%.

Q: For `CN(c1ccncn1)C1CC2(CCN(C(=O)c3ccsc3)C2)C1` (stereo not drawn), which Percent Effect is on record?
A: Its Percent Effect is 3.55%.

Q: `CCc1nc(C2CCCN2C(=O)c2ncoc2CC)no1` (stereo not drawn) was tested. Which Percent Effect did it give?
A: The Percent Effect was 10.6%.

Q: How did the Percent Effect turn out when `CCc1c(C)nn(CCNC(=O)C2CCCN(C(=O)N(C)C)C2)c1C` (stereo not drawn) was run?
A: The Percent Effect was 2.04%.

Q: How did the Percent Effect turn out when `CCn1ncnc1C1CC(=O)NCc2nc3ccccn3c21` (stereo not drawn) was run?
A: The Percent Effect was 6.11%.

Q: `Cc1nc(CN2CCCC(CCc3ccc(F)cc3F)C2)c[nH]1` (stereo not drawn) was tested. Which Percent Effect did it give?
A: The Percent Effect was 4.75%.

Q: With `COc1ccc(C2CC(=O)Nc3c2nc2n3CCCC2)cc1OC` (stereo not drawn) as the compound, how does the Percent Effect read?
A: The Percent Effect was -4.56%.

Q: How did the Percent Effect turn out when `O=C(c1cc(Cl)c2c(c1)OCO2)N1CCCC(n2ccnc2)C1` (stereo not drawn) was run?
A: Its Percent Effect is 2.01%.

Q: Which Percent Effect does the source give for `Cc1ccccc1N1CC2(CCN(S(=O)(=O)C3CC3)C2)CC1=O` (stereo not drawn) here?
A: Its Percent Effect is -5.07%.

Q: For `CCc1nc(CN2CCCN(C(=O)COCC3CC3)CC2)cs1`, which Percent Effect is on record?
A: The Percent Effect was -0.282%.

Q: For `O=C1CN(Cc2ccc(-c3ccccc3C(=O)O)cc2)CCN1`, which Percent Effect is on record?
A: The Percent Effect was -4.73%.

Q: For `Cc1cn2c(n1)CCC(NC(=O)c1cc(Br)cn1C)C2` (stereo not drawn), which Percent Effect is on record?
A: The Percent Effect was -3.41%.

Q: How did the Percent Effect turn out when `COCc1ncc(CN2CCC(Oc3ccccc3OC)CC2)cn1` was run?
A: Its Percent Effect is -3.59%.

Q: `Cn1cc(N2CC3(COCCN(Cc4ccsc4)C3)OCC2=O)cn1` (stereo not drawn) was tested. Which Percent Effect did it give?
A: The Percent Effect was -1.46%.

Q: `CC(C)c1nn(C)c(N2CCOCC2)c1CNCC(=O)N(C)C` was tested. Which Percent Effect did it give?
A: The Percent Effect was 1.22%.

Q: `CCc1ccsc1C(=O)N1CCN(CC(O)CC)CC1` (stereo not drawn) was tested. Which Percent Effect did it give?
A: The Percent Effect was 4.66%.

Q: `COCCC(=O)N1CCC2(CC1)CC(c1ccccc1)CN(C)C2` (stereo not drawn) was tested. Which Percent Effect did it give?
A: Its Percent Effect is 2.42%.

Q: `COc1ccc(CNCc2ccc(N3CCCCC3)nc2)cc1OC` was tested. Which Percent Effect did it give?
A: Its Percent Effect is 5.92%.

Q: `Cc1cc(C)n(CC2CCCN2CCc2ccncc2)n1` (stereo not drawn) was tested. Which Percent Effect did it give?
A: Its Percent Effect is 12.5%.

Q: `COCCc1noc(CN2CCCC2Cn2cc(C)cn2)n1` (stereo not drawn) was tested. Which Percent Effect did it give?
A: The Percent Effect was 3.21%.

Q: For `CC(NC(=O)N(C)CCCOc1ccc(F)cc1)c1nncn1C` (stereo not drawn), which Percent Effect is on record?
A: Its Percent Effect is 0.803%.

Q: `CC(Nc1cccc(CN2CCOC2=O)c1)C(=O)Nc1ccccc1F` (stereo not drawn) was tested. Which Percent Effect did it give?
A: Its Percent Effect is -1.41%.

Q: Which Percent Effect does the source give for `COc1cccc2c1OCC(C(=O)NC1CCN(S(C)(=O)=O)CC1)C2` (stereo not drawn) here?
A: The Percent Effect was 3.59%.

Q: With `CC(=O)N1CCCC1c1cc(N2CCN(C3CCCC3)CC2)cc(C)n1` (stereo not drawn) as the compound, how does the Percent Effect read?
A: The Percent Effect was -2.96%.

Q: `Cn1cnc2c1CCN(Cc1ccc(C(=O)N3CCCC3)cc1)C2` was tested. Which Percent Effect did it give?
A: Its Percent Effect is 1.97%.

Q: Which Percent Effect does the source give for `c1csc(CN2CCOCC3(CCN(C4CCOCC4)C3)C2)n1` (stereo not drawn) here?
A: Its Percent Effect is -4.77%.

Q: Which Percent Effect does the source give for `CCN(CC1CCOC1)C(=O)Nc1ccc(-n2cncn2)nc1` (stereo not drawn) here?
A: Its Percent Effect is -12.7%.

Q: How did the Percent Effect turn out when `Cn1cc(NC(=O)N2CCC(NS(C)(=O)=O)CC2)ccc1=O` was run?
A: Its Percent Effect is -2.54%.

Q: For `O=C(NCCNC(=O)c1scnc1Cl)c1ccccc1`, which Percent Effect is on record?
A: The Percent Effect was 2.01%.

Q: Which Percent Effect does the source give for `Cc1cc(C(=O)O)cc(S(=O)(=O)Nc2ccc3c(c2)OCO3)c1C` here?
A: Its Percent Effect is 2.91%.

Q: For `Cc1ccc(-c2cc(CN3CCCC(Cn4cncn4)C3)on2)cc1` (stereo not drawn), which Percent Effect is on record?
A: Its Percent Effect is -1.68%.

Q: With `CNc1cncc(C2CCCN2C(=O)c2ccc3oc(C)cc3c2)n1` (stereo not drawn) as the compound, how does the Percent Effect read?
A: Its Percent Effect is 3.35%.

Q: How did the Percent Effect turn out when `Cc1cc(NC(=O)CN2CCCC2c2noc(C(C)C)n2)n(C)n1` (stereo not drawn) was run?
A: Its Percent Effect is 0%.

Q: Which Percent Effect does the source give for `COCCC(=O)N1CCCC2(CCC(=O)N2CCOC)CC1` (stereo not drawn) here?
A: The Percent Effect was -4.13%.
